In publication PMC5540273 (PLoS ONE, 2017):

What was measured:
Details in all cases: concentration: 1 μM, replicates: in singlicate; n = 1
[1] = test system: PKN1
[2] = test system: PKN2
[3] = test system: PLK1
[4] = test system: PLK2
[5] = test system: PLK3
[6] = test system: PLK4
[7] = test system: PRKCD
[8] = test system: PRKCE
[9] = test system: PRKCH
[10] = test system: PRKCI
[11] = test system: PRKCQ
[12] = test system: PRKD1
[13] = test system: PRKD2
[14] = test system: PRKD3
[15] = test system: PRKG1
[16] = test system: PRKG2
[17] = test system: T1, PRKR
T1 construct: gene EIF2AK2

[18] = test system: PRKX
[19] = test system: PRP4
[20] = test system: T2, PYK2
T2 construct: gene PTK2B
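Further: KINOMEscan kinase panel screen.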

| SMILES | %Inh [1] [%] | %Inh [2] [%] | %Inh [3] [%] | %Inh [4] [%] | %Inh [5] [%] | %Inh [6] [%] | %Inh [7] [%] | %Inh [8] [%] | %Inh [9] [%] | %Inh [10] [%] | %Inh [11] [%] | %Inh [12] [%] | %Inh [13] [%] | %Inh [14] [%] | %Inh [15] [%] | %Inh [16] [%] | %Inh [17] [%] | %Inh [18] [%] | %Inh [19] [%] | %Inh [20] [%] |
| --- | --- | --- | --- | --- | --- | --- | --- | --- | --- | --- | --- | --- | --- | --- | --- | --- | --- | --- | --- | --- |
| Cl.Oc1ccc(-c2nc(-c3ccccc3)[nH]c2-c2ccncc2)cc1 [SB-428218] | 0 | 0 | 0 | 0 | 0 | 0 | 0 | 33 | 0 | 12 | 0 | 0 | 9 | 0 | 12 | 0 | 0 | 0 | 57 | 0 |
| CC(C)(C)c1ccc(C(=O)Nc2cn3cc(-c4cccnc4)ccc3n2)cc1 | 25 | 22 | 0 | 16 | 24 | 15 | 36 | 4 | 0 | 26 | 22 | 21 | 14 | 5 | 7 | 26 | 0 | 10 | 22 | 7 |
| O=C1NC(=O)C(N2CCc3ccccc32)=C1c1ccccc1Cl [SB-373598] | 0 | 13 | 14 | 0 | 0 | 12 | 19 | 3 | 30 | 0 | 7 | 12 | 3 | 0 | 36 | 12 | 5 | 12 | 0 | 0 |
| O=C(Nc1ccc2c(c1)OCO2)NC1CCN(c2ccnc(Nc3ccc(F)cc3)n2)C1 (stereo not drawn) [GSK1379724] | 4 | 0 | 0 | 0 | 0 | 0 | 0 | 7 | 0 | 0 | 0 | 16 | 5 | 0 | 0 | 0 | 0 | 0 | 17 | 0 |
| O=S(=O)(c1ccc(-c2ccnc3[nH]ccc23)cc1)N1CCCC1 [GSK846226] | 40 | 0 | 0 | 4 | 0 | 0 | 0 | 2 | 0 | 20 | 0 | 0 | 3 | 0 | 36 | 14 | 21 | 28 | 8 | 0 |
| Cl.c1ccc(-c2n[nH]cc2-c2ccnc(-c3ccc(CN4CCOCC4)cc3)c2)nc1 [GW776245] | 0 | 0 | 17 | 0 | 4 | 0 | 11 | 0 | 0 | 48 | 0 | 62 | 44 | 28 | 0 | 16 | 0 | 0 | 0 | 14 |
| Nc1ncnc2[nH]c(-c3ccccc3)nc12 [AH5015] | 0 | 0 | 2 | 16 | 0 | 99.9 | 0 | 14 | 18 | 0 | 0 | 0 | 0 | 9 | 6 | 0 | 0 | 0 | 30 | 0 |
| Cn1cncc1-c1ccc2ncnc(Nc3ccc(OCc4ccccc4)cc3)c2c1 [GW320571] | 1 | 0 | 9 | 0 | 0 | 0 | 0 | 14 | 14 | 32 | 16 | 26 | 5 | 15 | 26 | 0 | 0 | 4 | 0 | 34 |
| O=C(Nc1n[nH]c2nc(-c3nccs3)c(Br)cc12)C1CC1 [SB-742251] | 6 | 0 | 0 | 0 | 0 | 0 | 0 | 11 | 0 | 5 | 32 | 0 | 0 | 0 | 0 | 0 | 0 | 0 | 51 | 0 |
| COc1ccc(C2=C(Nc3cccc(C(=O)O)c3)C(=O)NC2=O)cc1 [SB-390765] | 18 | 7 | 21 | 48 | 21 | 2 | 5 | 25 | 4 | 47 | 12 | 0 | 0 | 0 | 0 | 0 | 11 | 0 | 0 | 17 |
| Cc1c(Cn2ccn3c(=O)cc(N4CCOCC4)nc23)cccc1C(F)(F)F [GSK2289044] | 20 | 5 | 0 | 0 | 0 | 0 | 0 | 0 | 8 | 0 | 3 | 6 | 19 | 0 | 0 | 9 | 4 | 25 | 0 | 0 |
| Nc1nc(-c2nccs2)c(-c2ccnc3ccccc23)s1 [GW693542] | 6 | 2 | 0 | 0 | 0 | 0 | 1 | 8 | 16 | 30 | 39 | 42 | 14 | 12 | 8 | 0 | 0 | 10 | 20 | 16 |
| COc1ccccc1CNC(=O)c1cc(C(=O)c2ccccc2C)c[nH]1 [GSK364507] | 0 | 0 | 0 | 0 | 0 | 100 | 0 | 1 | 6 | 3 | 0 | 9 | 1 | 5 | 1 | 2 | 0 | 7 | 23 | 7 |
| Cc1ccccc1-n1cnc2c(N)ncnc21 [SKF-97510] | 0 | 0 | 0 | 0 | 0 | 0 | 0 | 0 | 0 | 0 | 0 | 0 | 0 | 4 | 0 | 0 | 0 | 0 | 0 | 0 |
| Cc1c(O)cccc1Nc1ccnc2ccc(C(F)(F)F)cc12.Cl [GW466413] | 0 | 0 | 0 | 0 | 0 | 0 | 0 | 0 | 28 | 0 | 0 | 0 | 0 | 0 | 5 | 0 | 0 | 0 | 4 | 0 |
| Cc1nnc(-c2ccc3occ(-c4ccc(S(C)=O)cc4)c3c2)[nH]1 (stereo not drawn) | 0 | 0 | 0 | 14 | 7 | 11 | 13 | 7 | 0 | 0 | 0 | 0 | 4 | 0 | 0 | 0 | 0 | 51 | 10 | 26 |
| CN(C)CCN(C)C(=O)c1cc(-c2ccncc2)c(-c2ccc(Cl)c(O)c2)o1.Cl.Cl [SB-710397] | 17 | 0 | 8 | 0 | 0 | 0 | 0 | 47 | 22 | 33 | 3 | 0 | 57 | 12 | 0 | 0 | 0 | 0 | 60 | 12 |
| CN1C(=O)C(Nc2ccc(Cl)c(C(=O)O)c2)=C(c2ccc(Cl)cc2)C1=O [SB-404290] | 91.6 | 31 | 18 | 24 | 18 | 0 | 0 | 35 | 0 | 0 | 77 | 0 | 6 | 0 | 13 | 0 | 0 | 0 | 0 | 5 |
| O=C(O)COc1ncnc2cc(-c3ccc4[nH]ncc4c3)sc12 | 30 | 19 | 2 | 18 | 12 | 15 | 19 | 10 | 0 | 3 | 41 | 0 | 0 | 25 | 17 | 0 | 0 | 41 | 0 | 0 |
| Fc1cccc(COc2nnc(-c3ccc4c(c3)CCO4)o2)c1 | 0 | 0 | 0 | 9 | 11 | 12 | 12 | 0 | 0 | 0 | 22 | 0 | 1 | 0 | 0 | 0 | 0 | 0 | 8 | 10 |
| COc1ccccc1-c1ccc2c(NC(=O)C3CC3)n[nH]c2n1 [SB-711239] | 12 | 2 | 10 | 0 | 0 | 0 | 0 | 3 | 27 | 0 | 9 | 0 | 11 | 30 | 27 | 22 | 7 | 25 | 53 | 0 |
